CCHF vOTU inh: CCHFV vOTU protease inhibitors, primary screen, biochemical, Pep-AMC substrate, fluorescence. actives 0.55% (n = 370,000). AID 651958, 2012. inhibition, % at 11.5 µM. Crimean-Congo hemorrhagic fever virus L polyprotein viral ovarian tumor (vOTU) protease …; in the data active = inhibition above about 30%; note: 0% = vehicle wells with enzyme and 100% = no enzyme wells
PrPC surface inh: inhibitors of human cell surface prion protein PrPC, primary screen, cell-based, TR-FRET | TR-FRET read-out | Major prion protein (Homo sapiens), P04156 | actives 0.43% (n = 370,000) | AID 720596, 2013 | inhibition, % at 13.8 µM; in the data active = inhibition above about 24%; note: 0% = median of the test wells and 100% = reference compound wells
BJeLR viability: MLPCN primary cell-based screen for lethality selective to Ras in HRASV12 cells; BJeLR (HRASV12) viability, CellTiter-Glo ATP luminescence, 48 h; actives 0.17% (n = 300,000); AID 1554, 2009; inhibition, % (test concentration not listed); in the data active = inhibition above about 50%
PfHsp40 yeast: rescue of yeast from PfHsp40 toxicity, primary screen, S. cerevisiae, ATP luminescence. growth rescue, % at 12.5 µM. actives 0.68% (n = 340,000). S. cerevisiae expressing PfHsp40, growth rescue; in the data active = growth rescue above about 28%, passing the limit was not always enough;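 note: yeast W303a lacking pdr1 and pdr3 grown in galactose medium; growth measured after three days at 30 °C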
PrP 5UTR inh: inhibition of PrP 5' UTR reporter expression | cell-based PrP 5' UTR mRNA reporter, plate reader | inhibition, % (concentration not given with the values) | actives 0.35% (n = 340,000) | AID 488862, 2010; in the data active = inhibition above about 52%; note: 0 = median of the neutral control wells
Yp Topo-I inh: Yersinia pestis topoisomerase I inhibitors, primary screen, biochemical, cleavage product accumulation, plate reader, single point | DNA topoisomerase I (Yersinia pestis CO92) | Y. pestis Topo-I cleavage product accumulation | activity, % at 10 µM | actives 0.064% (n = 360,000) | AID 504884, 2011; in the data active = activity above about 50%, passing the limit was not always enough
PrPC TRFRET cf: confirmation of inhibitors of cell surface human prion protein, confirmation, cell-based, TR-FRET; shares compounds with PrPC surface inh; cell surface PrPC level; inhibition, % at 13.8 µM; actives 65% (n = 1,500); AID 743200, 2013; in the data active = inhibition above about 25%
LD9 cytotox: cytotoxicity in LD9 cells, cytotoxicity control for cell surface PrPc inhibitor project, cell-based, luminescence, high throughput; luminescence viability; shares compounds with PrPC surface inh; inhibition, % at 13.8 µM; actives 29% (n = 1,500); AID 743201, 2013; in the data active = inhibition above about 9.5%
The depositor's hits bear a star; / = not tested or not shown. Sampled rows, rich in hits. Any-hit rate of the full collection: about 2%.

SMILES	CCHF vOTU inh	PrPC surface inh	BJeLR viability	PfHsp40 yeast	PrP 5UTR inh	Yp Topo-I inh	PrPC TRFRET cf	LD9 cytotox
Cn1c(CNC(=O)C2CCCCC2)cc2ccccc21	9	9	0	0	-16	3	/	/
C=C1C(C)C2C(Cc3ccccc3)NC(=O)C23C(OC(C)=O)C=CC(C)(O)CC(C)CC=CC3C1O (stereo not given)	-10	40*	/	0	2	0	32*	0
CCN(CC)C(=O)c1cccc(-c2csc(C(C)(O)c3ccncc3)n2)c1 (stereo not given)	-8	40*	/	/	/	-2	30*	7
Cn1cc(C2NC(=O)c3ccccc3N2)c2ccccc21 (stereo not given)	12	25*	/	0	-67	1	20	-4
OC[C@@H]1CN(Cc2ccc(Cl)cc2)C[C@H](n2cnc3c(Nc4ccccc4)ncnc32)O1	26	41*	/	/	/	10	20	-2
CN(C)Cc1cc(C(C)(C)C)cc(N2CCOCC2)c1O	-8	3	/	0	-6	4	/	/
COC(=O)COc1ccc(Cl)cc1C1Nc2ccccc2C(=O)N1c1ccc(OC)cc1 (stereo not given)	-27	-7	1	-1	-12	6	/	/
CCCC(=O)N1CCN(c2ccc(NC(=O)c3ccc([N+](=O)[O-])o3)cc2)CC1	13	33*	-3	0	-31	-4	8	78*
O=C1N(c2ccccc2)CC2C(c3ccccc3)C(c3ccccc3)N3CCCC123 (stereo not given)	-2	2	/	/	/	/	/	/
CC(Sc1ncnc2ccccc12)C(=O)Nc1ccc2c(c1)OCO2 (stereo not given)	12	29*	-1	42*	-22	12	37*	1
COC(=O)[C@H]1C[C@@]2(Oc3ccc(Br)cc3)c3ccccc3N(C(=O)OC(C)(C)C)[C@H]2N1C(=O)OC(C)(C)C	14	10	/	/	/	/	/	/
c1ccc2sc(Nc3nc4cc5c(cc4s3)OCO5)nc2c1	1	80*	-2	1	-88	-14	63*	-1
Cc1ccccc1CN1CCCCC(NC(=O)C(C)(C)C)C1=O (stereo not given)	-3	-4	/	/	/	/	/	/
CC(Sc1ccc2ccccc2n1)C(=O)O (stereo not given)	11	115*	0	2	-7	-5	123*	-5
Cc1ccc(NC(=O)c2nc(S(=O)(=O)Cc3ccccc3)ncc2Cl)cc1	15	84*	31	1	-5	-5	56*	92*
O=C(Nc1ccc(OC(F)(F)F)cc1)Nc1cccc([N+](=O)[O-])c1	-9	26*	3	0	-35	-21	43*	41*
CCOc1ccc(C2C(C#N)=C(N)SC(N)=C2C#N)cc1OCC	2	27*	-6	1	-9	-5	72*	1
CCN(CC(=O)NCc1cccs1)C(=O)CCCOc1ccccc1	3	-4	/	1	-39	5	/	/
C=C1[C@@H](C)[C@H]2[C@H](Cc3ccccc3)NC(=O)[C@]23OC(=O)/C=C/[C@H](O)CCC[C@@H](C)C/C=C/[C@H]3[C@@H]1O	-6	41*	25	1	26	3	19	9.7*
Cc1cc(C(=O)NN=Cc2cccc(O)c2)n[nH]1	0	0	/	/	/	/	/	/
CCc1cc(=O)oc2cc(OC(C)=O)cc(OC(C)=O)c12	-238	47*	-3	-1	-4	-1	46*	-6
O=C(O)c1ccc(/C=N/NC(=O)c2ccc3c(c2)OCCO3)cc1	2	5	0	0	-2	0	/	/
COC(=O)c1ccc2c(c1)C(NC(C)=O)CCc1cc(OC)c(OC)c(OC)c1-2 (stereo not given)	5	8	/	0	51	2	/	/

Bioassay records (PubChem)
